In PubChem BioAssay (Tox21) one finds Potency data, which are given here for 22 molecules.

Values joined by “and” are separate entries in the source; they are usually repeats but may differ in a detail not shown here. Equal values may be shown once. Inconclusive results are not listed. A structure can be active in one record and inactive in another. Active and inactive are the calls of the source. Unless noted, calls follow the shape of the dose curve; as a rule, active = well fitted curve in the direction sought with a large enough effect in the repeat runs; inconclusive = weak or mixed curves; inactive = no such curve, though single readings can be large; an effect the other way counts as inactive or inconclusive. Non-standard residues stand in square brackets, D forms with d. Residues, ends and D or L forms follow the SMILES beside them. Orn = NCCC[C@H](N)C(=O)O

A short description of test [1]: qHTS assay to identify small molecule antagonists of the glucocorticoid receptor (GR) signaling pathway - cell viability counter screen (AID 720693). Also: nearly all actives have a fitted effect of over 55% in size. Also: potency is read from the fitted curve at half-maximal effect. On the technique in general: In qHTS, concentration-response curves come from the screen itself.
Test [2] is described as follows: qHTS assay for identifying genotoxic compounds that show differential cytotoxicity against isogenic chicken DT40 cell lines with known DNA damage response pathways - wild type cell line (AID 743012). Also: nearly all actives have a fitted effect of over 60% in size. Also: potency is read from the fitted curve at half-maximal effect. In short, it runs like this: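 Viability by ATP luminescence (CellTiter-Glo, 30 min RT) after 40 h compound treatment at 37 C/5% CO2, using 300 parental DNA repair-proficient DT40 cells per well.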

Test [3] is described as follows: qHTS assay for identifying genotoxic compounds that show differential cytotoxicity against isogenic chicken DT40 cell lines with known DNA damage response pathways - Rev3 mutant cell line (AID 743014). Also: nearly all actives have a fitted effect of over 55% in size. Also: potency is read from the fitted curve at half-maximal effect.
Test [4] can be described thus: qHTS assay for identifying genotoxic compounds that show differential cytotoxicity against isogenic chicken DT40 cell lines with known DNA damage response pathways - Rad54/Ku70 mutant cell line (AID 743015). Also: nearly all actives have a fitted effect of over 60% in size. Also: potency is read from the fitted curve at half-maximal effect.
Test [5] can be described thus: qHTS assay to identify small molecule antagonists of the androgen receptor (AR) signaling pathway - cell viability counter screen (AID 743033; also: nearly all actives have a fitted effect of over 45% in size; also: potency is read from the fitted curve at half-maximal effect).
Test [6] concerns the target Androgen receptor (Homo sapiens) (UniProt P10275). The experiment in a line: qHTS assay to identify small molecule antagonists of the androgen receptor (AR) signaling pathway (AID 743035; active = well fitted inhibition curve with a large enough effect in the signal ratio in the repeat runs, not every such curve was filed as active; the % refers to the signal ratio; also: potency is read from the fitted curve at half-maximal effect). In short, it runs like this: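 Antagonist mode: AR-bla HEK293 cells co-treated with test compounds and agonist R1881 for 16 h at 37C, 5% CO2. Beta-lactamase activity read as FRET fluorescence after 2 h room-temperature substrate loading.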

Test [7] can be described thus: qHTS assay to identify small molecule antagonists of the androgen receptor (AR) signaling pathway using the MDA cell line - cell viability counter screen (AID 743041; also: nearly all actives have a fitted effect of over 45% in size; also: potency is read from the fitted curve at half-maximal effect). In short, it runs like this: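 qHTS viability read-out; MDA-kb2 AR-luc; R1881-stimulated; 16 h exposure at 37C, 0% CO2; CellTiter-Fluor, 30 min; fluorescence intensity.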
In test [8] the target is Androgen receptor (Homo sapiens) (UniProt P10275). The experiment in a line: qHTS assay to identify small molecule antagonists of the androgen receptor (AR) signaling pathway using the MDA cell line (AID 743042; also: nearly all actives have a fitted effect of over 55% in size; also: potency is read from the fitted curve at half-maximal effect). In short, it runs like this:
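MDA-kb2 cells (human breast carcinoma, stably carrying an MMTV-luciferase reporter responsive to AR and GR) were plated at 3,000 cells/well and preincubated 5 hr at 37C, then given compound plus R1881 agonist for 16 h. ONE-Glo luminescence was read.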

For test [9] the target is unchanged. Kind of test: qHTS assay to identify small molecule agonists of the androgen receptor (AR) signaling pathway using the MDA cell line (AID 743040; also: nearly all actives have a fitted effect of over 20% in size). In short, it runs like this: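 Agonist activity is measured as luciferase luminescence in human MDA-kb2 cells whose MMTV reporter responds to both AR and GR. Compounds in DMSO incubate 16 h at 37C, 0% CO2, and ONE-Glo is read after 30 min.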

For test [10] the target is unchanged. The experiment in a line: qHTS assay to identify small molecule agonists of the androgen receptor (AR) signaling pathway (AID 743036; active = well fitted activation curve with a large enough effect in the signal ratio in the repeat runs, with a control signal flat, not every such curve was filed as active; the % refers to the signal ratio). In short, it runs like this: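 HEK293 cells stably carrying a UAS-driven beta-lactamase reporter (GeneBLAzer AR-UAS-bla-GripTite) were plated at 2,000 cells/well, rested 4 h at 37C, then exposed to compounds in DMSO for 16 h. LiveBLAzer B/G FRET substrate was added for 2 h at room temperature; fluorescence read.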

Androgen receptor (Homo sapiens), sequence (P10275 whole entry, looked up): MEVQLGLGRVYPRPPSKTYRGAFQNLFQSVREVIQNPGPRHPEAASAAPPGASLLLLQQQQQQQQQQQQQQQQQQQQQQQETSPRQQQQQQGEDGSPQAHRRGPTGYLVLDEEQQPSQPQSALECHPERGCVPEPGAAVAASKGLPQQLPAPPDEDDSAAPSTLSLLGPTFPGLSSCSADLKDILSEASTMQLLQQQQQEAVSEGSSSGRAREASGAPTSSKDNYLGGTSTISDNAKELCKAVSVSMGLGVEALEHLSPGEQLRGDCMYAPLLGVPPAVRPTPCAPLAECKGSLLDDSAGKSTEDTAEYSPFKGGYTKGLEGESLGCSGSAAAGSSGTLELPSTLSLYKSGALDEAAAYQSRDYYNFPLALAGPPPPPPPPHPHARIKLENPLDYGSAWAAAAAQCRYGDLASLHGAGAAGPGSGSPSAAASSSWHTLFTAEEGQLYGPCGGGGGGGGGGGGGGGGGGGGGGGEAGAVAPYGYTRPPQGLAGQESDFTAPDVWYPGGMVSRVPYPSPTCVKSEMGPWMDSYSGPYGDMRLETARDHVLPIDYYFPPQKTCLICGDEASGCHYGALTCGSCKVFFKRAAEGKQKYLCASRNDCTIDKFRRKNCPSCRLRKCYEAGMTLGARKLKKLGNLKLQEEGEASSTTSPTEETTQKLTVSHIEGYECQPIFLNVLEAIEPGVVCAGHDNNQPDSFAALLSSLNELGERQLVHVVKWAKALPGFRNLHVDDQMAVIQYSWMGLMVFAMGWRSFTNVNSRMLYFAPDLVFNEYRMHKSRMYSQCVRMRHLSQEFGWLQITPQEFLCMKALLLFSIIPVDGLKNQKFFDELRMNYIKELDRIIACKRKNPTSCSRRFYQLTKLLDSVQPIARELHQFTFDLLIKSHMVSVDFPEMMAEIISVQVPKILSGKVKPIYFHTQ

As to `Nc1c(CC(=O)O)cccc1C(=O)c1ccccc1`, the Potency entry in test [1], in test [2], in test [3], in test [4], in test [5] and in test [6] was “inactive” throughout. Besides, the Potency entry in test [7] and in [8] was “inactive” each time.
In the case of `FC(F)(F)COCC(F)(F)F`, the Potency entry in test [1], in test [2], in [3], in test [4], in [5] and in [7] was “inactive” throughout.
On to `CC12CCC(C[N+](C)(CCC[N+](C)(C)C)C1)C2(C)C` (stereo unspecified), for which the Potency result in test [1], in test [2], in test [3], in [4], in test [5] and in test [7] was “inactive” each time.
Regarding `O=C(O)/C=C/C(O)c1ccc(Cl)cc1` (stereo unspecified), the Potency result in test [1], in [2], in test [3], in test [4], in test [5] and in test [6] was “inactive” each time. Also, the Potency entry in test [9], in test [7] and in test [8] was “inactive” throughout.
Turning to `CCc1ncnc2cc(OC)c(OC)cc12`, the Potency entry in test [1], in test [2], in test [3], in test [4], in test [5] and in test [6] was “inactive” throughout. Moreover, the Potency entry in [9], in [7] and in test [8] was “inactive” each time.
Regarding `O=C(O)COc1ccc(C(=O)c2cccs2)c(Cl)c1Cl`, the Potency entry in test [1], in [2], in test [3], in test [4], in test [5] and in test [6] was “inactive” in each case. Besides, the Potency result in [7] and in test [8] was “inactive” throughout.
With `C[C@H]1O[C@@H](O[C@H]2CC[C@@]3(C)[C@H](CC[C@@H]4[C@@H]3C[C@@H](O)[C@]3(C)[C@@H](C5=CC(=O)OC5)CC[C@]43O)C2)C[C@H](O)[C@@H]1O[C@H]1C[C@H](O)[C@H](O[C@H]2C[C@H](O)[C@H](O[C@@H]3O[C@H](CO)[C@@H](O)[C@H](O)[C@H]3O)[C@@H](C)O2)[C@@H](C)O1`, the Potency in [1] was 1340 nM (active); in test [2] it was 1.33 µM (active); in [3] it was 1.33 µM (active); in test [4] it was 1.5 µM (active); in test [5], 268 nM (active); in [6], 1200 nM (active). Further, in test [7], the Potency entry is “inactive”.
For the molecule `CC1(C)S[C@@H]2[C@H](NC(=O)[C@H](N)c3ccc(O)cc3)C(=O)N2[C@H]1C(=O)O`, the Potency entry in [1], in [2], in test [3], in test [4], in [5] and in test [10] was “inactive” in each case. For the same molecule, the Potency entry in test [9] and in [7] was “inactive” throughout.
For the molecule `NC(=O)[C@@H]1CCCN1C(=O)[C@H](Cc1cnc[nH]1)NC(=O)[C@@H]1CCC(=O)N1`, the Potency entry in test [1], in test [2], in test [3], in test [4], in [5] and in [7] was “inactive” in each case.
Regarding `CNCC(=O)N[C@@H](CCCN=C(N)N)C(=O)N[C@H](C(=O)N[C@@H](Cc1ccc(O)cc1)C(=O)N[C@H](C(=O)N[C@@H](Cc1cnc[nH]1)C(=O)N1CCC[C@H]1C(=O)N[C@@H](C)C(=O)O)C(C)C)C(C)C`, the Potency entry in test [1], in [2], in test [3], in [4], in [5] and in test [7] was “inactive” in each case.
As for `CC(C)=CCC/C(C)=C/CC/C(C)=C/CC/C=C(\C)CC/C=C(\C)CCC=C(C)C`, the Potency entry in test [1], in test [2], in test [3], in [4], in [5] and in test [7] was “inactive” in each case.
Turning to `O=C1c2c(O)cccc2[C@H]([C@@H]2O[C@H](CO)[C@@H](O)[C@H](O)[C@H]2O)c2cc(CO)cc(O)c21`, the Potency result in test [1], in test [2], in test [3], in [4], in test [5] and in test [7] was “inactive” each time.
Turning to `COc1c(O)cc2c(c1O)[C@@H]1O[C@H](CO)[C@@H](O)[C@H](O)[C@H]1OC2=O`, the Potency result in test [1], in test [2], in [3], in test [4], in [5] and in [6] was “inactive” throughout. Also, the Potency entry in test [7] and in [8] was “inactive” in each case.
Take `CCCn1c(=O)[nH]c(=O)c2[nH]cnc21`: the Potency result in test [1], in [2], in test [3], in test [4], in [5] and in [7] was “inactive” in each case.
As for `CCC1OC(=O)C[C@@H](O)[C@H](C)[C@@H](O[C@@H]2O[C@H](C)C[C@H](N(C)C)[C@H]2O)[C@@H](CC=O)C[C@@H](C)C(=O)/C=C/[C@]2(C)OC2C1C` (stereo partly specified), the Potency entry in test [1], in [5], in test [10] and in [7] was “inactive” throughout. Also, the Potency in test [2] is 11.9 µM (active) and 4.73 µM (active); in test [3], 21.1 µM (active) and 8.41 µM (active); in [4], 16.8 µM (active) and 7.5 µM (active); in test [8], 26.6 µM (active) and 23.7 µM (active).
`C=C1C(CCl)(CCl)C2(Cl)C(Cl)C(Cl)C1(Cl)C2(Cl)Cl` (stereo unspecified): the Potency in test [1] was 13400 nM (active); in [2], 4.73 µM (active) and 30.3 µM (active); in test [3], 2.98 µM (active) and 4.28 µM (active); in [4], 5.96 µM (active) and 17 µM (active); in test [5] it was “inactive and 54.3 µM (active)”; in test [6] it was 34300 nM (active). The Potency in test [8] is 26.6 µM (active). Also, the Potency entry in test [7] is “inactive”.
Take `O=C(CCCN1CCN2CCCC2C1)c1ccc(F)cc1` (stereo unspecified): the Potency entry in test [1], in test [5] and in [7] was “inactive” throughout. Also, the figures for the Potency in [2], in [3] and in test [4] were 11.9 µM (active), 2.11 µM (active) and 8.41 µM (active), respectively.
Take `NC(N)=NCCCCN=C(N)N`: the Potency result in test [1], in test [2], in [3], in test [4], in test [5] and in test [7] was “inactive” in each case.
As to `CCCOC(=O)c1ccc(O)cc1`, the Potency result in test [1], in [2], in [5] and in test [7] was “inactive” in each case. Besides, the Potency result in test [3] is “inactive and 68.6 µM (active)”; in [4], “inactive and 65.5 µM (active)”.
On to `CN[C@H](CC(C)C)C(=O)N[C@H]1C(=O)N[C@@H](CC(N)=O)C(=O)N[C@H]2C(=O)N[C@H]3C(=O)N[C@H](C(=O)N[C@@H](C(=O)O)c4cc(O)cc(O)c4-c4cc3ccc4O)[C@H](O)c3ccc(c(Cl)c3)Oc3cc2cc(c3O[C@@H]2O[C@H](CO)[C@@H](O)[C@H](O)[C@H]2O[C@H]2C[C@](C)(N)C(O)[C@H](C)O2)Oc2ccc(cc2Cl)[C@H]1O` (stereo partly specified), for which the Potency entry in test [1], in [2], in test [3], in test [4], in test [5] and in test [7] was “inactive” throughout.
For the molecule `CSCC[C@H](NC(=O)[C@H](Cc1ccc(OS(=O)(=O)O)cc1)NC(=O)[C@@H](N)CC(=O)O)C(=O)NCC(=O)N[C@@H](Cc1c[nH]c2ccccc12)C(=O)N[C@@H](CCSC)C(=O)N[C@@H](CC(=O)O)C(=O)N[C@@H](Cc1ccccc1)C(N)=O`, the Potency entry in test [1], in test [2], in [3], in test [4], in test [5] and in test [7] was “inactive” each time.
`CC(C)C[C@@H]1NC(=O)[C@H](CCCN)NC(=O)[C@H](C(C)C)NC(=O)[C@@H]2CCCN2C(=O)[C@@H](Cc2ccccc2)NC(=O)[C@H](CC(C)C)NC(=O)[C@H](CCCN)NC(=O)[C@H](C(C)C)NC(=O)[C@@H]2CCCN2C(=O)[C@@H](Cc2ccccc2)NC1=O` (cyclo(V[Orn]L[dF]PV[Orn]L[dF]P)): the Potency is 19000 nM (active) in [1]; 0.376 µM (active) in test [2]; 0.075 µM (active) in test [3]; 0.0944 µM (active) in test [4]; 2680 nM (active) in test [5]; 1970 nM (active) in [7].
